Shown are actives, neighbours in structure and some others; about 1.2% of the full set was active somewhere.
B2AR arrestin = qHTS assay of beta-arrestin-biased ligands of beta2-adrenergic receptor; beta-arrestin recruitment to beta2AR, cell-based reporter; Potency, µM (series often up to 46.1 µM), usual class: activators; 0.02% of 330,000 active; AID 492947, 2010; also: nearly all actives have a fitted effect of over 65% in size
Target sequence (P07550 whole entry, looked up): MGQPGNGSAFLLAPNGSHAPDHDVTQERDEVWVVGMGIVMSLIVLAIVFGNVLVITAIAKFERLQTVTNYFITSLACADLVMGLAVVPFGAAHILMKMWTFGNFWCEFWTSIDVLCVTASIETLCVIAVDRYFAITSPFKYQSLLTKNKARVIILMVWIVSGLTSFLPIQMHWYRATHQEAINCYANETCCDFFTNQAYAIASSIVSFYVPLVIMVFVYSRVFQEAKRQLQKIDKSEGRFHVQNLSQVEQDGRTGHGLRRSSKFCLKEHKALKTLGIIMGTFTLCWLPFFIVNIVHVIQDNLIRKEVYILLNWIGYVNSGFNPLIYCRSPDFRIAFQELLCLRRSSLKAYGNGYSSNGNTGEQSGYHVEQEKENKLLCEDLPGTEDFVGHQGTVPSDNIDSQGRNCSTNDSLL
BRCA1 expr up = qHTS Assay to Identify Small Molecule Activators of BRCA1 Expression. MCF7-BRCA1-FFLuc reporter, luminescence, 48 h; response scale: scaled: vehicle 0%, 10 µM genistein 100%. AID 624202, 2012. Potency, µM (highest dose often 46.1 µM), actives largely listed as activators. 1.1% of 380,000 active; also: nearly all actives have a fitted effect of over 80% in size
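First, MCF7-BRCA1-FFLuc cells (2000/well) attach for 2 h; next, compounds are pin-added and incubated 48 h at 37 °C; finally, luciferase reagent is added and luminescence read after 15 min.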
Mito fusion act = qHTS Assay for Small Molecule Inhibitors of Mitochondrial Division or Activators of Mitochondrial Fusion; 0.23% of 320,000 active; AID 485298, 2010; S. cerevisiae fusion-defective mutant growth rescue, CellTiterGlo 48 h; Potency, µM (series often up to 46.1 µM), most hits filed as activators; also: nearly all actives have a fitted effect of over 45% in size
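Temperature-sensitive fusion-defective S. cerevisiae (e.g. fzo1-1, mgm1-5) were grown with compound in YPEG medium (3% ethanol, 3% glycerol) for 48 hours at 37C. Growth rescue was measured as viability by CellTiterGlo luminescence after 10 minutes at ambient.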
ERG Ets-DNA blk = qHTS for Small Molecule Inhibitors of the ERG Ets/DNA interaction | fluorescence polarization, His-ERG Ets domain / labelled DNA | AID 624246, 2012 | Potency, µM (doses to about 76.9 µM), hits mostly inhibitors | Transcriptional regulator ERG (Homo sapiens), P11308 | 0.028% of 370,000 active; active = well fitted inhibition curve with a large enough effect in the polarisation, with a control signal flat; inconclusive = small, poorly fitted or top-dose-only effect, or effect the other way, or a change in a side signal; inactive = no such curve, though single readings can be large or run the other way; the % refers to the polarisation;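 also: polarization taken with two DNA probes labelled with fluorescein and Texas red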
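His-tagged ERG Ets domain (1 uM in the protein solution; 300mM KCl, 50mM Tris-HCl, 1mM EDTA, 1mM DTT, pH 7.5) received compound, then a probe mix of 5 nM fluorescein-DNA and 100nM Texas-615-DNA. Fluorescence polarization was read for both dyes.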
Hits are given with their value; ! = not confirmed by another sample. Unless noted, calls follow the shape of the dose curve; as a rule, active = well fitted curve in the direction sought with a large enough effect; inconclusive = small, poorly fitted or top-dose-only effect, or another doubt; inactive = no such curve, though single readings can be large; an effect the other way counts as inactive or inconclusive.

Results for CC(C)=CC(=O)Nc1ccc(OCc2ccccc2)cc1 ?
B2AR arrestin: inactive; BRCA1 expr up: 2.8µM; Mito fusion act: inactive; ERG Ets-DNA blk: inactive

How did Cc1ccc2nc(-c3ccc(N4C(=N)SC5CS(=O)(=O)CC54)cc3)sc2c1 (stereo not drawn) do in these assays?
B2AR arrestin: inactive; BRCA1 expr up: 8.9µM; Mito fusion act: inactive; ERG Ets-DNA blk: inactive

How did COC(=O)c1c(C)[nH]c(C(=O)OCc2ccc(F)cc2)c1C do in these assays?
B2AR arrestin: inactive; BRCA1 expr up: 4.5µM; Mito fusion act: inactive; ERG Ets-DNA blk: inactive

Results for Cc1oncc1C(=O)Nc1ccc(C(F)(F)F)cc1 ?
B2AR arrestin: inactive; BRCA1 expr up: inactive; Mito fusion act: 20.6µM!; ERG Ets-DNA blk: inactive

What do the screens show for `Cc1cc(C)c2nc(N3CCN(C(=O)c4ccco4)CC3)sc2c1`?
B2AR arrestin: inactive; BRCA1 expr up: 13µM; Mito fusion act: inactive; ERG Ets-DNA blk: inactive

Results for COc1ccc(/C=C/c2nnc(NC(=O)COc3ccc(Cl)cc3)s2)cc1 ?
BRCA1 expr up: inactive

Results for Cc1ccc(NC(=O)c2ccc(C(C)(C)C)cc2)cc1[N+](=O)[O-] ?
B2AR arrestin: inactive; BRCA1 expr up: 8.91µM; Mito fusion act: inactive; ERG Ets-DNA blk: inactive

Results for CC(=O)c1ccc(NC(=O)CCCSc2nc(-c3ccco3)cc(C(F)(F)F)n2)cc1 ?
ERG Ets-DNA blk: inactive

Results for COc1ccccc1C(=O)n1nc(-c2ccccc2)nc1NCc1ccc(Cl)cc1 ?
BRCA1 expr up: inactive; ERG Ets-DNA blk: inactive

Results for COc1ccc(-c2c(C)nn(-c3ccccc3)c2N)cc1OC ?
B2AR arrestin: inactive; BRCA1 expr up: inactive; Mito fusion act: inactive; ERG Ets-DNA blk: inactive

How did CCOc1ccccc1CNC(=O)CCc1c(C)nn(-c2ccc(N3CCCCC3)nn2)c1C do in these assays?
ERG Ets-DNA blk: inactive

How did Nc1nc(SCc2ccccc2)c2ncn(C3CCCCC3)c2n1 do in these assays?
BRCA1 expr up: inactive; ERG Ets-DNA blk: inactive

What do the screens show for `CCN(CC)S(=O)(=O)c1cccc(C(=O)NCCc2ccccc2)c1`?
BRCA1 expr up: 6.31µM; ERG Ets-DNA blk: inactive

What do the screens show for `CCN(CC)c1ccc(/C=N/N2CCOCC2)c(O)c1`?
B2AR arrestin: inactive; BRCA1 expr up: 6.31µM; Mito fusion act: inactive; ERG Ets-DNA blk: inactive

What do the screens show for `CC(=O)c1cccc(OCc2cc(C(=O)N(C)CCc3cnn(C)c3)no2)c1`?
B2AR arrestin: inactive; BRCA1 expr up: inactive; Mito fusion act: inactive; ERG Ets-DNA blk: inactive

What do the screens show for `CC(C)(C)C(=O)O/N=C(\N)c1ccc(-c2csnn2)cc1`?
B2AR arrestin: inactive; BRCA1 expr up: inactive; Mito fusion act: inactive; ERG Ets-DNA blk: inactive

What do the screens show for `Cc1cc(C)c(S(=O)(=O)N2CCN(Cc3ccc4c(c3)OCO4)CC2)cc1C`?
ERG Ets-DNA blk: inactive

Results for C=C(c1nc2ccccc2s1)C1Cc2cccc3c2N(CCC3)C1 (stereo not drawn) ?
BRCA1 expr up: inactive

Results for Cc1ccc(S(=O)(=O)N2CCCN(c3nc(-c4cccs4)nc4ccccc34)CC2)cc1 ?
BRCA1 expr up: inactive

Results for CN(C(=O)c1cc(COc2c(F)cccc2F)on1)C1CCOC1 (stereo not drawn) ?
B2AR arrestin: inactive; BRCA1 expr up: inactive; Mito fusion act: inactive; ERG Ets-DNA blk: inactive

How did CC(=O)Nc1ccc2nc(SCC(=O)Nc3ccc(N4CCOCC4)c(Cl)c3)sc2c1 do in these assays?
B2AR arrestin: inactive; BRCA1 expr up: 12.6µM; Mito fusion act: inactive; ERG Ets-DNA blk: inactive

How did CCCn1ncc2c(Nc3ccc(C)c(C)c3)ncnc21 do in these assays?
B2AR arrestin: inactive; BRCA1 expr up: 8.9µM; Mito fusion act: inactive; ERG Ets-DNA blk: inactive

What do the screens show for `O=C(OCC(=O)N1CCN(c2ccccc2)CC1)c1ccccc1[N+](=O)[O-]`?
B2AR arrestin: inactive; BRCA1 expr up: 13µM; Mito fusion act: inactive; ERG Ets-DNA blk: inactive

Results for CCc1ccc(NC(=O)CSc2nc3n[nH]c(C)c3c(=N)n2-c2ccccc2C)cc1 ?
ERG Ets-DNA blk: inactive
